Most compounds without a hit are left out; they make up all but 2.7% or so of the library.
FBPA coupling cs – coupling enzyme interference in Giardia aldolase counter-screen | activity change, negative = inhibition, % at 58.2 µM, hits read low | coupling enzyme system counterscreen, AmpLite Red fluorescence | hit rate 0.67% among 290,000; in the data active = activity change below about -30%
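Fluorescence at 525 nm excitation and 598 nm emission measured inhibition of the coupled detection system without aldolase. Compounds (at 57.5 uM final) were preincubated 10 min at room temperature with coupling enzyme reagent before a 20 min substrate/AmpLite Red step.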
Tau fluor counter – counter-screen for tau fibril formation inhibitors | tau K18 P301L Alexa594 fluorescence, heparin fibrillization | Potency, µM (highest dose often 57.7 µM), for inactives: top-dose activity change, negative = decrease | hit rate 0.93% among 280,000 | AID 1463; note: potency is the fitted concentration of half-maximal effect; nearly all actives have a fitted effect of over 55% in size
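Human K18 P301L tau (15 uM unlabeled plus 0.24 uM Alexa 594-labeled, final) in 100 mM sodium acetate pH 7 was mixed with compound and 20 uM heparin and incubated 6 hr at 37 C.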
Tau fibril ThT – blocks human tau fibril formation measured by thioflavin T; recombinant tau K18 P301L (four-repeat tau fragment), heparin-induced fibrillization, ThT fluorescence; Potency, µM (top dose mostly 57.4 µM), without a hit: at the top dose activity, negative = inhibition, actives largely listed as inhibitors; hit rate 2.1% among 270,000; AID 1460; note: potency is the fitted concentration of half-maximal effect; nearly all actives have a fitted effect of over 55% in size
Target sequence (P10636 561-689 P618L limits assumed): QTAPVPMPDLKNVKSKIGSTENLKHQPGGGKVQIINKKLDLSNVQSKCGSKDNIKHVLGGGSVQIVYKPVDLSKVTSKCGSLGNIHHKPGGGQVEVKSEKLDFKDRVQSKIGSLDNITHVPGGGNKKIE
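Tau K18 P301L fragment (15 uM unlabeled plus 0.24 uM Alexa 594-labeled) in 100 mM sodium acetate pH 7 with compound, fibrillization induced by 20 uM heparin for 6 hr at 37 C. Thioflavin T (30 uM) added, fluorescence read after 1 hr (ex 450, em 510 nm).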
Tau FP inhib – tau fibrillization inhibition (FP) | P10636 | hit rate 0.39% among 280,000 | Potency, µM (series often up to 57.7 µM), without a hit: at the top dose activity, negative = inhibition, hits mostly inhibitors | K18 P301L tau heparin fibrillization, Alexa594 FP, 6 h; note: potency is the fitted concentration of half-maximal effect; nearly all actives have a fitted effect of over 55% in size
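K18 P301L tau (15 uM unlabeled/0.24 uM Alexa 594-labeled, final) + compound + heparin 20 uM final; 100 mM NaOAc pH 7; 6 hr 37 C; ThT 30 uM final added, 1 hr RT; FP ex 555/em 632 nm.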
* marks the source's active call; other numbers are inactive results; u = inconclusive; x = no result shown; ! = not confirmed by another sample; [ ] = dose if it differs, or a comment. Unless noted, calls come from the whole dose curve; as a rule, active = well fitted curve in the direction sought with a large enough effect; inconclusive = small, poorly fitted or top-dose-only effect, or another doubt; inactive = no such curve, though single readings can be large; an effect the other way counts as inactive or inconclusive. % is set by controls: 0 for no effect and ±100 for the full control effect.

SMILES	FBPA coupling cs	Tau fluor counter	Tau fibril ThT	Tau FP inhib
Cc1ccc(NC(=O)CSc2nncn2C)c(C)c1	x	-8%	-4%	-4%
COc1ccc2nc(Nc3nc(C)c(C(C)=O)s3)sc2c1	2	u	u	7%
N#C/C(=N\Nc1cccc(Cl)c1)C(=O)c1ccccc1	-3	u	10µM*	11%
O=C1/C(=C/c2ccc(O)c(O)c2)Oc2ccccc21	-10	x	x	x
COc1ccc(/C=C(/C(=O)c2cccs2)N2C=CC=CC2=C(C#N)C#N)cc1	2	-29%	28µM*	u
O=C(Nc1cccc(F)c1)N1CCC2(CC1)CCN(C(=O)c1cnccn1)CC2	1	x	x	x
N#Cc1c(NC(=O)CCC(=O)O)sc2c1CCCCC2	-22	-13%	20µM*	u
COc1ccc(C2CC(O)(c3ccccc3)Oc3cc(OC)ccc32)cc1 (stereo not drawn)	-8	u	-13%	-1%
CN(C)c1ncc2nc(-c3cc(F)cc(F)c3)c(=O)n(-c3ccccc3)c2n1	3	x	x	x
Cc1ccccc1OCCCN1C(=O)C(=O)c2cccc(C)c21	-14	-21%	22µM*	-15%
C=CCn1c(NS(=O)(=O)c2ccccc2)c(S(=O)(=O)c2ccc(C)cc2)c2nc3ccccc3nc21	-59*	-1%	6%	1%
COc1ccc(NCc2cc3cc(OC)ccc3[nH]c2=O)cc1	-20	-25%	7.9µM*	-4%
NC(=S)NNc1cccc2cccnc12	-36*	u	3.5µM*	7.9µM*
Cc1ccc(C)n1-c1ccc(C(=O)/C=C/N(C)C)cc1	2	-4%	-7%	3%
Nc1[nH]n(-c2ccccc2)c(=O)c1N=Nc1ccc2c(c1)OCO2	-7	10µM*[quencher]	2.2µM*	u
COc1cc(C=C2C(=O)c3ccccc3C2=O)cc(OC)c1	1	u	x	6%
CCc1ccc(C(=O)c2cn(CC(=O)Nc3ccc4c(c3)OCCO4)c3ccc(C)cc3c2=O)cc1	x	-16%	5%	u
Cc1ccc(NC(=O)C(C)n2nnc3sc4c(c3c2=O)CCCC4)cc1Cl (stereo not drawn)	x	-16%	5%	-7%
COC(=O)c1ccc(NC(=O)NC(C)c2c(-n3cccc3)sc(C)c2C)cc1 (stereo not drawn)	x	u	-2%	18µM*
COc1cc(N=c2ssnc2Cl)cc(OC)c1OC	2	-24%	20µM*	u
Cc1nc(N)sc1N=Nc1ccc(F)cc1	-1	u	8.9µM*	11%
CCN1CCN(Cc2c(O)ccc3cc(-c4ccc(OC)cc4)c(=O)oc23)CC1	x	-10%	2%	5%
COc1ccccc1/C=C/C(=O)OC(C)CN1CCOCC1 (stereo not drawn)	-45*	2%	-1%	1%
CO[C@H]1COC(=O)C/C=C\[C@@H](C)COC(=O)[C@@H](OCc2ccccc2)/C=C\[C@@H]1C	1	-6%[11.6 µM]	-6%[11.5 µM]	-1%[11.6 µM]
Nc1c(C(=O)NCCN2CCOCC2)c2nc3ccccc3nc2n1-c1ccccc1	-30*	-13%	u	1%
SMILES	FBPA coupling cs	Tau fluor counter	Tau fibril ThT	Tau FP inhib
CC(C)CC(=O)Nc1cccc(-c2nc3ccccc3[nH]2)c1	-2	-17%	-5%	-19%
O=C(N/N=C/c1cc(Cl)cc([N+](=O)[O-])c1O)C1CC1	3	-17%	16µM*	3%
CCCCC1=CC2=C(c3ccco3)C(=O)C(C)(OC(=O)c3ccc(OC)cc3)C(=O)C2=CN1Cc1ccc(OC)cc1 (stereo not drawn)	0	0%[11.6 µM]	14µM*!	u
O=C1OC(c2ccc(F)cc2)=C/C1=C\c1ccc([N+](=O)[O-])o1	0	u	16µM*	u
Cc1ccc(CNC(=O)c2cc3cc(C)ccc3n2C)cc1	x	6%	6%	0%
Cc1ccc(NC(=O)N2CCN3CCCCC3C2)cc1C (stereo not drawn)	x	3%	7%	6%
COc1ccc2oc(-c3cccc(NC(=O)c4cc([N+](=O)[O-])ccc4N4CCOCC4)c3)nc2c1	x	u	u	-15%
CCOc1ccc(/C=C/c2nc(C#N)c(N3CCC(C)CC3)o2)cc1	x	u	u	16%
c1ccc(-c2nc3nonc3nc2-c2ccccc2)cc1	-37*	-17%	-4%	6%
Cn1c(=O)c2c(nc(NCCO)n2C)n(C)c1=O	3	4%	3%	5%
